# Screening results as filed in PubChem.
# Only some compounds are listed: those with a hit (about 19% of all), similar ones and a draw of the others.
# IL1B secr inh – inflammasome signaling inhibition, IL-1 beta readout; THP-1 LPS/ATP IL-1B secretion, AlphaLISA, 16 h; active compounds read low; activity change, % at 57.5 µM; actives 4.7% (n = 360,000); AID 743279; in the data active = activity change below about -50%; inconclusive = mostly about -30% to -49%; note: % is set by controls: 0 for no effect and ±100 for the full control effect
#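 THP-1 cells pretreated 1 hr with compounds (up to 57.5 uM final), then stimulated with LPS (250 ng/mL final) plus ATP (1.25 mM final); secreted IL-1B measured by AlphaLISA after 16 hr, decreased signal indicating inhibition.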
# HepG2 viability – kills HepG2 cells in TGF-b inhibitor counter-screen. HepG2 CAGA-GFP viability, ATP luminescence, 18 h. Potency, µM (titrated, usually from 46.1 µM), without a hit: at the top dose activity change, negative = cytotoxicity, actives largely listed as cytotoxic. actives 0.76% (n = 410,000). AID 588856; note: potency is the fitted concentration of half-maximal effect
#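 HepG2 CAGA-GFP cells (1000/well, DMEM with 1% FBS) received compound, then TGF-beta at 500 pg/mL final, and were incubated 18 hours at 37 degrees C. Viability was read by CellTiter-Glo luminescence. Media-only wells were set as complete cell-killing and DMSO as no toxicity.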
# DT40 TDP1 no CPT – qHTS for Inhibitors of human tyrosyl-DNA phosphodiesterase 1 (TDP1): qHTS in cells in absence of CPT | DT40 Tdp1-/- hTDP1 cells, no CPT, ATP luminescence, 48 h | Potency, µM (highest dose often 46.2 µM), without a hit: at the top dose activity change, negative = growth inhibition, usual class: inhibitors | actives 15% (n = 420,000); note: potency is the fitted concentration of half-maximal effect; % is set by controls: 0 for no effect and ±100 for the full control effect; nearly all actives have a fitted effect of over 55% in size
#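 Camptothecin absent (DMSO only). Human TDP1-complemented DT40 knockout cells, 400 cells/well, 37 °C for minimum 48 hr; ATP measured via CellTiter-Glo, 30 min dark incubation, luminescence.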
# ASM inhibitor – human S-ASM enzyme inhibition | P17405 | placental ASM, HMU-PC fluorogenic substrate, 60 min | Potency, µM (highest dose often 57.5 µM), inactives show top-dose activity change, negative = inhibition, most hits filed as inhibitors | actives 0.006% (n = 340,000) | AID 504937; note: potency is the fitted concentration of half-maximal effect
# Target sequence (P17405 47-631 limits assumed): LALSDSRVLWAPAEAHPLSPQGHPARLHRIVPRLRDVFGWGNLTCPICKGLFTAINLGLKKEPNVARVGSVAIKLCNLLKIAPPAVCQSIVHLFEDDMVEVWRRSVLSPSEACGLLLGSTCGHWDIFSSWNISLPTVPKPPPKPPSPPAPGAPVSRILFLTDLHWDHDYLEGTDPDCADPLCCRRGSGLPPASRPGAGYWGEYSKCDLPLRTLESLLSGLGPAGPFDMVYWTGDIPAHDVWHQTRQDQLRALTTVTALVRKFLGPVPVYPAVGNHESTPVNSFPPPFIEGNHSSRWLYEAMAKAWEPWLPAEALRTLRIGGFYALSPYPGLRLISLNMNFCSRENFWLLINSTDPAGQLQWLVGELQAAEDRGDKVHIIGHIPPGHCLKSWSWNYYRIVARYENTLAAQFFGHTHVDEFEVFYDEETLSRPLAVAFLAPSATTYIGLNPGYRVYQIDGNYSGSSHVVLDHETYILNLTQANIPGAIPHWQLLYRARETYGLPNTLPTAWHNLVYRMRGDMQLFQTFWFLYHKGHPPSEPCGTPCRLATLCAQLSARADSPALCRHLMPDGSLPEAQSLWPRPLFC
#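 Human placenta-derived ASM enzyme was preincubated with compound for 10 minutes at room temperature, then given fluorogenic substrate HMU-PC0 (9 uM final) for 60 minutes at 37 °C; a pH 10 stop preceded fluorescence reading at Ex 386/Em 447 nm.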
# TGFb SMAD3 inh – TGF-b pathway inhibition; HepG2 CAGA-GFP TGF-b/SMAD3 reporter, GFP fluorescence, 18 h; TGF-beta stimulated, 500 pg/mL final; Potency, µM (top dose mostly 46.1 µM), for the others: at the top dose activity, negative = inhibition, usual class: inhibitors; actives 1.2% (n = 410,000); note: potency is the fitted concentration of half-maximal effect; % is set by controls: 0 for no effect and ±100 for the full control effect; nearly all actives have a fitted effect of over 65% in size
#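 Cell-based qHTS in HEPG2 carrying a CAGA-GFP Smad reporter; compounds added before 500 pg/mL final TGF-beta, 18 h incubation at 37 degrees C, GFP fluorescence quantified per cell by imaging cytometry.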
# TDP1 cell CPT – growth inhibition of DT40 Tdp1-/-;hTDP1 cells with camptothecin (screen for TDP1 inhibitors); chicken DT40 Tdp1-/-;hTDP1 cells + 20 nM CPT, ATP luminescence, 48 h; Potency, µM (top dose mostly 46.2 µM), without a hit: at the top dose activity change, negative = growth inhibition, hits mostly inhibitors; actives 12% (n = 420,000); AID 686979; note: potency is the fitted concentration of half-maximal effect; % is set by controls: 0 for no effect and ±100 for the full control effect; nearly all actives have a fitted effect of over 55% in size
#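 Chicken DT40 Tdp1-/- cells stably complemented with human TDP1 were seeded at 400 cells/well in medium containing 20 nM camptothecin, exposed to pin-transferred compounds, and grown at 37 °C for at least 48 hr. Viability was read as ATP luminescence.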
# An asterisk follows results filed as active; i = inactive; ? = inconclusive; / = no result shown; ! = not active in a repeat. Unless noted, calls come from the whole dose curve; as a rule, active = well fitted curve in the direction sought with a large enough effect; inconclusive = small, poorly fitted or top-dose-only effect, or another doubt; inactive = no such curve, though single readings can be large; an effect the other way counts as inactive or inconclusive.
SMILES,IL1B secr inh,HepG2 viability,DT40 TDP1 no CPT,ASM inhibitor,TGFb SMAD3 inh,TDP1 cell CPT
Cc1cc(=O)c2cc(NC(=O)c3ccccc3Cl)ccc2[nH]1,0,31%,-21%,2%,-7%,10%
O=C(NCC1CCCO1)C1CC(c2ccc(Cl)c(Cl)c2)=NO1 (stereo unspecified),10,-30%,?,0%,-23%,18µM*
O=S(=O)(NCCc1csc(-c2cccnc2)n1)c1ccc(Cl)s1,16,-17%,23µM*,5%,?,12µM*
CN(C(=O)CCc1nnc(-c2ccc(-c3ccccc3)cc2)o1)C1CCOCC1,5,5%,13µM*,-2%,-1%,?
O=[N+]([O-])c1c(NCCCO)cc(Sc2ccc(Cl)cc2)c2nonc12,-106*,-22%,1.5µM*,-13%,5%,1.3µM*
Cc1c(=O)n(OCc2ccc(Cl)cc2)c2ccccc2[n+]1[O-],16,1%,6.5µM*,8%,18%,-10%
CC(=O)c1ccc(NC(=O)c2ccc(CNc3c(N4CCOCC4)c(=O)c3=O)cc2)cc1,0,-28%,-3%,-2%,-8%,-29%
Cc1ccc(S(=O)(=O)N2CCN(C(=O)COC(=O)CCOc3ccc(C(C)(C)C)cc3)CC2)cc1,-15,-4%,10µM*,1%,12%,12µM*
Oc1ccc(Cl)cc1C1=NNC(c2cccs2)C1 (stereo unspecified),2,-18%,?,2%,-15%,?
Cc1cc(C(=O)COc2ccccc2C(N)=O)c(C)n1C1CC1,-6,-22%,?,1%,-11%,?
COc1ccc(C(=O)NCC(C)NC(=O)c2ccc(OC)c(OC)c2)cc1OC (stereo unspecified),-5,7%,4%,1%,-1%,1%
CC(C)(C)OC(=O)N1CCC(c2c(C(=O)N3CCN(c4ccccc4)CC3)cnn2-c2ccccc2)CC1,/,-6%,16µM*,/,-12%,?
Cc1ccc(CNC(=O)c2cc(C3CC3)nc3c2cnn3C(C)C)cc1,-30,-7%,18µM*,-14%,-3%,?
CCNc1nc(NCC)nc(Oc2ccc(OCC)nn2)n1,-4,-5%,0%,2%,-4%,-2%
O=C(NNC(=S)Nc1ccccc1Cl)c1ccncc1,17,-1%,0%,7%,3%,10%
Cc1ccc(NC(=O)c2c(NC(=O)C(F)(F)F)sc3c2CCCCC3)cc1,/,-60%,3.7µM*,/,1.1µM*,2.6µM*
CCCc1cc(C(=O)Nc2ccc(C(=O)c3ccc(C)cc3)cc2)n(C)n1,-63*,-31%,?,-8%,?,15µM*
COc1ccc2[nH]c(I)c(CCNC(C)=O)c2c1,/,/,4%,/,/,1%
COc1ccc(NS(=O)(=O)c2cc(-c3cnc(C4CC4)o3)ccc2C)cc1,-1,-32%,4.6µM*,-13%,-24%,6.5µM*
Cn1c2c(c(=O)n(C)c1=O)C(NS(=O)(=O)c1ccccc1)(C(F)(F)F)C(=O)N2 (stereo unspecified),37,-10%,1%,4%,16%,-10%
CCN(CC)C(=O)c1sc2c(c1C)c(=O)n(-c1ccc(OC)cc1OC)c(=O)n2Cc1cc(C)ccc1C,/,-38%,?,/,?,?
CCOc1ccccc1NC(=O)C(=O)c1cc(C)n(-c2ccc(F)cc2)c1C,/,-3%,-26%,/,-14%,?
ClCc1nc2ccccc2n1Cc1ccccc1,-2,-10%,7.3µM*,-5%,2%,10µM*
C#CCNC(=O)C1=C[C@@H](c2ccc(Br)cc2)[C@H](CCCO)[C@@H](OCC)O1,17,-8%,15µM*,-1%,-4%,15µM*
Cc1ccccc1NC(=O)c1c(NC(=O)c2ccncc2)sc2c1CCC(C(C)(C)C)C2 (stereo unspecified),/,-34%,6.5µM*,/,-13%,18µM*
SMILES,IL1B secr inh,HepG2 viability,DT40 TDP1 no CPT,ASM inhibitor,TGFb SMAD3 inh,TDP1 cell CPT
CCc1ccc(N=CC23c4ccccc4C(c4ccccc42)C2C(=O)N(c4ccc(OC)cc4)C(=O)C23)cc1 (stereo unspecified),-15,-28%,18µM*,0%,?,?
COc1cc(NC(=O)Cn2nnnc2-c2ccccc2F)cc(OC)c1OC,/,-9%,-21%,/,-20%,-13%
O=S(=O)(Nc1ccc(Cl)cc1NS(=O)(=O)c1ccccc1)c1ccccc1,-6,-36%,?,-5%,?,?
Cc1ccc(-c2nnc(CSc3nnc(COc4cccc5ccccc45)n3-c3ccccc3)o2)cc1,0,27%,?,?,13µM*,?
COC(=O)/C(=C\Nc1ccc(Cl)cc1Cl)NC(=O)c1ccc(OC)cc1,-7,-9%,4.1µM*,-4%,-16%,3.7µM*
CCOc1ccc(/C=N/NC(=O)c2cc(-c3ccccc3)nc3ccccc23)cc1O,29,-41%,?,-14%,-24%,?
CCOc1ccc2nc(N(CCCN(C)C)C(=O)c3ccc4c(c3)CCCC4)sc2c1,-58*,18µM*,?,-8%,?,?
CCOc1cccc(CNc2ccc(O)cc2)c1OCc1ccc(Cl)cc1,-3,-7%,?,-7%,?,15µM*
CC(=O)Nc1ccc(/C=C/C(=O)c2ccc(-n3nncc3-c3ccccc3)cc2)cc1,/,-22%,10µM*,/,?,5.6µM*
COc1ccccc1-c1noc(-c2ccc(NCC3CCCO3)c([N+](=O)[O-])c2)n1 (stereo unspecified),/,-10%,8.2µM*,/,0%,18µM*
Cc1cc(C)n(-c2ccccc2[N+](=O)[O-])n1,-5,-2%,?,6%,-3%,4%
CC1CCCN(C(=O)C2CCCN(S(=O)(=O)c3cccc4nsnc34)C2)C1 (stereo unspecified),-12,2%,-28%,-2%,-13%,?
COc1ccc(-c2nn(-c3ccccc3C)cc2CNCc2cccnc2)cc1F,20,0%,?,0%,-4%,?
CCc1cc(-c2cnnn2Cc2ccccc2)ccc1-c1cn(CC(C)C)nn1,?,-61%,10µM*,/,?,?
CC(C)=C1SC(N2CCN(c3cccc(Cl)c3)CC2)=NC1=O,-59*,-8%,?,-6%,?,?
